Only some compounds are listed: those with a hit (about 3.5% of all), similar ones and a draw of the others.
FBW7 activator: FBW7 E3 ligase activators, primary screen, biochemical, AlphaScreen, human. F-box/WD repeat-containing protein 7 (Homo sapiens), Q969H0. AlphaScreen FBW7–phospho-cyclin E peptide binding, activator screen. normalized activity (activation), % at 26.1 µM. 650,000 compounds, 0.13% hits. AID 1259310, 2017; in the data active means normalized activity above about 1.9%;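 further: purified mutant Fbw7 with reduced substrate affinity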
GPR151 activ: activators of human GPR151, primary screen, cell-based, PathHunter beta-arrestin, luminescence | G-protein coupled receptor 151 (Homo sapiens), Q8TDV0 | activation, % at 11.2 µM | AID 1508602, 2020 | PathHunter beta-arrestin GPR151 cells | 650,000 compounds, 1% hits; in the data active means activation above about 4.9%
TEAD-YAP block: TEAD-YAP interaction inhibition, primary screen, TEAD-YAP interaction inhibitor project, luminescence, HEK-TIYL cells; inhibition, % at 9.12 µM; TEAD-Gal4/YAP UAS-luciferase luminescence; 640,000 compounds, 1.4% hits; in the data active means inhibition above about 32%
MITF primary: MITF inhibitors, primary screen, biochemical, AlphaScreen, human. Microphthalmia-associated transcription factor (Homo sapiens), O75030. AlphaScreen MITF homodimerization, bead proximity signal. inhibition, % at 2.6 µM. 650,000 compounds, 0.91% hits; in the data active means inhibition above about 50%
Target sequence (O75030 whole entry, looked up): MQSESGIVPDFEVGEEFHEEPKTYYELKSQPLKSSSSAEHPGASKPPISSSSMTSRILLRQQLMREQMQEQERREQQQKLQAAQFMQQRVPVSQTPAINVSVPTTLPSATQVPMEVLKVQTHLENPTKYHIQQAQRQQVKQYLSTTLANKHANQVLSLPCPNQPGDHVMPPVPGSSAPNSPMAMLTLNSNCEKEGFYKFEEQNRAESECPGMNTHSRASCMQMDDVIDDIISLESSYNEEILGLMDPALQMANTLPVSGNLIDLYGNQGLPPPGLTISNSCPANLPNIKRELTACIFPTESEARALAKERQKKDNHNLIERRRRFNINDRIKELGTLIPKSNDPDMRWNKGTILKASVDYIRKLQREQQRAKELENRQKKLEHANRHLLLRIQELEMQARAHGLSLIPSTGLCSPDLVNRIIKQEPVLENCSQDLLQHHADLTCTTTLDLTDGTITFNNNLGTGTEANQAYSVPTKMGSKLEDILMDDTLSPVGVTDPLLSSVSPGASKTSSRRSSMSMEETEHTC
Numbers stand for hits; n = inactive.

SMILES	FBW7 activator	GPR151 activ	TEAD-YAP block	MITF primary
CCOC(=O)C1CCN(S(=O)(=O)c2cc(Cl)c(C)cc2OC)CC1	n	n	n	n
O=C(O)c1ccc(N/N=C/c2cccnc2)cc1	n	n	33	n
COc1ccc(-n2nc3cc(C)c(NC(=O)c4cccnc4Cl)cc3n2)cc1	n	n	n	n
CCC(=O)Nc1ccc2oc(-c3ccccc3F)nc2c1	n	n	39	n
NC(=S)N/N=C/C(Cl)=C(\Cl)C(=O)O	n	n	n	n
OC1CCN(c2ccc(Nc3nccc(-c4cc(F)cc(N5CCOCC5)c4)n3)cc2)CC1	n	n	47.7	n
Cc1ccc(-c2cccc3cnc(Nc4ccc5c(c4)OCO5)nc23)cn1	n	n	33	n
COc1cccc(CN2C[C@@H]3C[C@@H](c4ccsc4)N4CCC[C@@]34C2=O)c1	n	n	n	n
O=c1[nH]c(N2CCCCC2)nc2c1CCN(Cc1ccc(O)c(O)c1)C2	n	n	n	82.2
COC(=O)C1=CN(Cc2ccc(OC)c(OC)c2)C=C(C(=O)OC)C1c1ccc(F)cc1	n	n	n	n
N#Cc1cc(-c2ccnc(Nc3ccc(N4CCC(O)CC4)cc3)n2)cc(N2CCOCC2)c1	n	n	47	n
COc1cc(Nc2nccc(Nc3ccc4c(c3)OCO4)n2)cc(OC)c1OC	n	n	34	n
Cc1ccc(-c2nnc(NC(=O)CCc3ccccc3)o2)cc1C	n	n	n	n
O=C(Nc1ccc(N2CCCN(C(=O)C3CC3)CC2)cc1)c1ccc(-n2cccc2)cc1	n	n	33	n
CC(C)OC(=O)CSc1nc2c(c(-c3ccc(O)cc3)c1C#N)CCCC2	n	n	48	n
O=C1OCCC/C1=C/C=C/c1ccccc1	n	n	n	n
O=C1c2ccccc2C(=O)N1N1C(=O)c2cccc3c([N+](=O)[O-])ccc(c23)C1=O	n	n	n	n
CCOc1ccc(NC(=O)c2ccc(F)c(S(=O)(=O)N3CCCC3)c2)cc1	n	n	37	n
COc1ccc(OC)c(CN2CCN(C(=O)c3cc(OC)c(OC)c(OC)c3)CC2)c1	n	n	n	n
Cc1c(C(=O)OC(C)C)[nH]c2c1C(=O)CC(c1cccs1)C2 (stereo not given)	n	n	60	n
NC(=O)c1cccc(S(=O)(=O)Nc2cccc(Cl)c2)c1	n	n	n	n
O=C(NC(c1ccccc1)c1ccc2cccnc2c1O)c1ccccc1 (stereo not given)	n	n	n	n
COc1ccc(Cl)cc1N(CC(=O)Nc1cc(C)cc(C)c1)S(C)(=O)=O	n	n	n	n
CN1/C(=C/C(=O)C2CCC2)Sc2ccccc21	n	n	n	n
CC(C)C(=O)Nc1ccc2oc(-c3ccccc3F)nc2c1	n	n	72	n
SMILES	FBW7 activator	GPR151 activ	TEAD-YAP block	MITF primary
O=C(CCC(=O)Nc1ccc(F)cc1)N/N=C/c1cccc([N+](=O)[O-])c1	n	n	n	n
CCCC(=O)Nc1cc(C)c(NC(=O)c2ccc(OC)cc2)cn1	n	n	n	n
CCN(CC)c1ccc(C2C(C(=O)N3CCOCC3)=C(C)NC3=C2C(=O)CCC3)cc1 (stereo not given)	n	n	n	n
Cc1ccc(CN=C(N)Nc2nc(C)cc(C)n2)cc1	n	n	54.0	n
COC(=O)c1ccc(Cl)c(NS(=O)(=O)c2ccc(C)cc2)c1	n	n	57	n
Cc1cc(C)cc(OCC(=O)Nc2ccc(S(=O)(=O)Nc3ccccc3)cc2)c1	n	n	n	n
N#Cc1c(-c2ccccc2)cc(-c2ccccc2)nc1SCC(=O)N1c2ccccc2Sc2ccc(Cl)cc21	n	n	n	n
O=C(Sc1cccc2cccnc12)C(=O)Sc1cccc2cccnc12	n	n	n	n
O=[N+]([O-])c1c(N2CCCC2)ncnc1N1CCCC1	n	n	n	n
O=[N+]([O-])c1ccc(C=Nc2ccc3nc(-c4ccncc4)[nH]c3c2)cc1	n	n	n	n
COc1ccccc1N1CCN(C(=O)c2sc3ncnc(N4CCN(c5ccccn5)CC4)c3c2C)CC1	n	n	35	n
CNC(=O)c1ccccc1Nc1cc(NC(=O)Cc2c(Cl)cccc2Cl)ncc1C(F)(F)F	n	n	56	n
O=C(O)COc1ccccc1/C=N/Nc1nc2ccccc2s1	n	n	n	n
COc1ccc(C2CC(=O)n3c(nc4ccccc43)S2)cc1 (stereo not given)	n	n	79.8	n
O=C(c1cc(-c2ccc3c(c2)OCO3)on1)N1CCCC1	n	n	41	n
O=c1cc(Nc2ccc3c(c2)OCCO3)[nH]c(=O)n1-c1ccc(Cl)cc1	n	n	n	n
COCCN(CC(=O)NCCc1ccccc1)C(=O)CCC(=O)Nc1cc(C)ccn1	n	n	33	n
N#C/C(=C/c1cccc([N+](=O)[O-])c1)C(=O)Nc1ccc(O)cc1	n	n	n	n
CC(C)C[C@H]1NC(=O)[C@@H]2C[C@H](NCc3cn(C)nc3-c3ccccc3)CN2C1=O	2.5	n	n	n
CCOC(=O)CN1CCN(c2ccc(-c3cccc(OC)c3)cn2)CC1	n	n	71	n
Oc1ccc(-c2cn3ccsc3n2)cc1	n	n	73	n
COC1CC(NC(=O)c2cnc(N3CCN(c4ncccn4)CC3)c3ccccc23)CC(OC)C1OC (stereo not given)	n	n	72.4	n
Cc1nn(C)cc1C(=O)N1CCC2(CC1)CC(O)(c1nccs1)CO2 (stereo not given)	n	n	n	n
CCOC(=O)CSc1nnc(CNC(=O)c2ccc(OC)cc2)n1CC	n	n	n	n
O=C(CC(=O)NN=C1CCCCCC1)NCc1ccccc1	n	n	n	n
SMILES	FBW7 activator	GPR151 activ	TEAD-YAP block	MITF primary
O=C1CCCN1CCCNc1nc(NCCCN2CCCC2=O)c2ncn(-c3ccsc3)c2n1	n	n	39	n
Nc1nc(Nc2cnccn2)nc2c1ncn2-c1ccsc1	n	n	43	n
Fc1cc(-c2ccnc(Nc3ccc(-n4cnc(C(F)(F)F)n4)cc3)n2)cc(N2CCN(C3CC3)CC2)c1	n	n	n	n
CC(C)OCc1cc(CN2CCCCC2)c(O)c2ncccc12	n	n	86	104
O=C(O)c1cc(-c2ccc3c(c2)OCO3)nc2cc3c(cc12)OCCO3	n	n	32.3	n
O=C(Nc1cccc(Cl)c1Cl)c1ccccc1[N+](=O)[O-]	n	n	n	n
C=CC[n+]1c(Nc2ccc(NC(C)=O)cc2)sc(C)c1-c1ccccc1	n	n	33	n
Cc1cccc(C)c1OCC(=O)N/N=C/c1cn(C)c2ccccc12	n	n	51	n
COc1ccccc1Nc1c2c(nc3ccccc13)CCC2	n	n	54	n
O=C(Cc1ccc(N2CCC(NCCn3ccnc3)CC2)cc1)N1CCCC1	n	n	n	n

Source: PubChem
